The panel holds about 79,000 compounds, 15% with a hit somewhere; the sample as a whole holds those more often. Cut-off read from the data, not from the text of the source: active = growth inhibition above about 70%; inactive = the rest.
Legend:
[1] = NCI Yeast Anticancer Drug Screen. Data for the rad50 strain (AID 155);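 note: 0% = growth of vehicle-only cultures of the same strain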; settings: S. cerevisiae rad50 strain growth inhibition; at 50.0 µM; active compounds read high
In short: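 Vehicle-treated cultures provide the reference for the growth inhibition reported for compound-exposed, repair-deficient yeast.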

[2] = NCI Yeast Anticancer Drug Screen. Data for the mec2-1 strain (AID 157); settings: S. cerevisiae mec2-1 strain, at 50.0 µM, active compounds read high
In short: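 Compounds were applied to mec2-1 yeast cells. Their growth was then compared with that of vehicle-treated cultures to give growth inhibition.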

[3] = NCI Yeast Anticancer Drug Screen. Data for the sgs1 mgt1 strain (AID 161);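 note: 0% = growth of cultures given vehicle only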; settings: S. cerevisiae sgs1 mgt1 strain, at 50.0 µM, active compounds read high
In short: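 Percent growth inhibition was derived by comparing compound-exposed mutant yeast with vehicle-exposed cultures. The strain carries alterations in DNA damage repair.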

[4] = NCI Yeast Anticancer Drug Screen. Data for the cln2 rad14 strain (AID 165);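 note: 0% = growth equal to vehicle treated cultures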; settings: S. cerevisiae cln2 rad14 strain, at 50.0 µM, active compounds read high
In short: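 Strain: cln2 rad14 yeast, altered in cell cycle control and DNA damage repair. Read-out: growth inhibition vs vehicle.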

[5] = NCI Yeast Anticancer Drug Screen. Data for the bub3 strain (AID 167); settings: S. cerevisiae bub3 mutant strain, at 50.0 µM, active compounds read high
In short: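 Mutant yeast screening strain plus compound; vehicle-treated cultures serve as the 0% inhibition reference.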

[6] = NCI Yeast Anticancer Drug Screen. Data for the mlh1 rad18 strain (AID 175); settings: S. cerevisiae mlh1 rad18 strain growth inhibition; at 50.0 µM; active compounds read high
In short: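 A repair-deficient yeast strain is exposed to test compound, and growth is scored relative to vehicle-treated controls.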

Measured: growth inhibition

CCSC(C(O)C(O)C(O)C(O)CO)n1cc(C)c(=O)[nH]c1=O (stereo not given)
inactive: [1] 3% | [2] 5.45% | [3] -2.85% | [4] -3.7% | [5] 4.2% | [6] -0.25%

CCN(CC)CCN=C1Nc2ccccc2N(O)N1
inactive: [1] 0.55% | [2] -1.5% | [3] 11.6% | [4] -23.3% | [5] 12.6% | [6] -2.95%

Cn1c(=O)c2[nH]c(/N=N\n3ccc4ccccc43)nc2n(C)c1=O
inactive: [1] 2.1% | [2] 21.6% | [3] -5.6% | [4] -8.85% | [5] 24.6% | [6] 4.1%

COc1ccccc1CC/C(C)=N/NS(=O)(=O)c1ccc(C)cc1
inactive: [1] 10.8% | [2] 4.1% | [3] 6.35% | [4] -24.1% | [5] 11.5% | [6] 6.5%

CN(C)C1C(CO)OC(n2cnc3c(N)ncnc32)C1O (stereo not given)
inactive: [1] 21.2% | [2] 12.8% | [3] -19.4% | [4] 22% | [5] -11.8% | [6] -82.2%

Reference: PubChem BioAssay (NCI)
